Only some compounds are listed: those with a hit (about 1.3% of all), similar ones and a draw of the others.
GLD-1 RNA inh = GLD-1-TGE RNA interaction inhibition (C. elegans); inhibition, % at 5.96 µM; purified GLD-1 + fluorescein TGE RNA, fluorescence polarization; Q17339; actives 0.44% (n = 320,000); AID 2280;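 active = percent inhibition above a per-plate cutoff, the plate mean of test compounds plus 3 SD, cut at about 30% in these data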
BCLXL inh = inhibitors of human Bcl-xL | Q07817 | GST-Bcl-xL / FITC-Bim BH3 peptide fluorescence polarization | inhibition, % at 10.9 µM | actives 0.7% (n = 320,000);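 active = inhibition above the mean of all tested compounds plus 3 SD, cutoff set per campaign, cut at about 30% in these data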;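 also: inhibitors lower millipolarization by displacing the labeled peptide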
EBV gp42 block = EBV gp42 inhibition. Q1HVG2. Fluorescence polarization binding assay, mP read-out. inhibition, % (tested at 21.74 µM). actives 0.42% (n = 220,000); in the data active = inhibition above about 50%
E coli Lon inh = E. coli protease La inhibition; actives 0.42% (n = 360,000); AID 602123; inhibition, % at 7.94 µM; purified E. coli Lon protease, fluorescence polarization; in the data active = inhibition above about 13%, passing the limit was not always enough
MEX-5 binding = C. elegans MEX-5 TCR-2 RNA binding activity | Q9XUB2 | MEX-5/FITC-TCR2 RNA binding, fluorescence polarization; stronger effect = lower value | activity score (negative = inhibition of binding), % at 10 µM | actives 0.38% (n = 300,000) | AID 1832;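 active = inhibition past about -25% in most replicates, and total fluorescence under double the plate's negative control median, limit read from the data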
Target sequence (Q9XUB2 whole entry, looked up): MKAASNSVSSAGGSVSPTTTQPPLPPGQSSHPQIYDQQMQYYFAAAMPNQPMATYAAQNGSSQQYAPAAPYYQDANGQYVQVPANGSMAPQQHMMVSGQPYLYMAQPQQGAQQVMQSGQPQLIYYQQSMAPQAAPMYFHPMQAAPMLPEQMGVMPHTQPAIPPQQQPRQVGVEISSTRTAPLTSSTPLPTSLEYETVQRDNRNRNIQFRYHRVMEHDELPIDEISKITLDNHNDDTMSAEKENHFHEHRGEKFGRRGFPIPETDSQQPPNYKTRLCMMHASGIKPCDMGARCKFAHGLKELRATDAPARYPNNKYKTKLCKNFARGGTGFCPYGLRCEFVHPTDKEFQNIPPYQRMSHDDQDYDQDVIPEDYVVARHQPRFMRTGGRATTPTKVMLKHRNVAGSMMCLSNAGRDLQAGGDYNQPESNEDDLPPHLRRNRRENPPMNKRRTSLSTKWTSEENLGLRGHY
Numbers stand for hits; – = inactive; · = not tested or not shown.

SMILES	GLD-1 RNA inh	BCLXL inh	EBV gp42 block	E coli Lon inh	MEX-5 binding
CCOC(=O)C1=NNC(C(=O)c2ccc(C)cc2)C1c1ccc(OC)cc1 (stereo unspecified)	–	–	–	–	–
CNC(=S)NNC(=O)c1ccccc1Br	–	–	–	–	–
O=C(O)/C=C/C(=O)NCc1ccccc1	–	–	–	–	–
O=c1oc2ccccc2nc1/C=C(O)/C=C\c1ccccc1	34	57	–	–	–
NC(=O)[C@@H]1CCCN1Cc1c(C(=O)N2CCc3ccccc3C2)nc2ccc(Cl)cn12	36	41	·	–	-32
CCc1c(Cl)nc(N)nc1Nc1ccccc1C	·	·	·	–	·
Cc1cc(C=C2C(=O)c3ccccc3C2=O)c(C)n1-c1ccccc1	–	–	56.6	–	–
O=C(O)C(Cc1ccccc1)N1C(=O)/C(=C/C=C/c2ccco2)SC1=S (stereo unspecified)	·	·	–	–	–
CC1=CC(=C(C#N)c2nc3ccccc3s2)C=C(C)N1c1ccc(F)cc1	–	–	180	–	–
N#CC(C#N)=Cc1ccc(-c2ccc(S(=O)(=O)N=C(N)N)cc2)o1	–	–	–	–	-38
O=C1C([N+](=O)[O-])=C(O)c2cccc3cccc1c23	·	·	·	·	-40.0
COc1ccccc1CCC(=O)OCc1csc(CC(=O)Nc2ccccc2C)n1	–	–	·	–	-26.7
COc1ccc(/C=C/c2nc3sc4c(c3c(=O)o2)CCC4)cc1	–	–	·	–	-30
Cc1ccc(NS(=O)(=O)c2c(C)noc2C)cc1	–	–	·	–	–
CSCCC(NC(=O)c1ccco1)C(=O)NC1CCCCCC1 (stereo unspecified)	–	–	·	–	–
CCCn1c(/C=C/c2cc[n+](C)cc2)nc2ccccc21	–	67.1	·	–	–
N#Cc1c(-c2ccccc2)cc(-c2ccc3c(c2)OCO3)[nH]c1=O	–	–	·	–	·
CCOC(=O)c1cc(NC(=O)c2c(C)noc2C)cc(C(=O)OCC)c1	–	–	–	–	·
CCCc1cc(=O)n2[nH]c(-c3ccc(Cl)cc3)cc2n1	–	–	·	–	–
COc1cccc(C2C3(C#N)C(N)=NC(OC)(OC)C23C#N)c1 (stereo unspecified)	–	–	–	–	–
Nn1c(Cc2ccccc2F)nnc1SCC(=O)N1CC(=O)Nc2ccccc21	–	–	60	–	–
COc1ccc(-n2nc3c(=O)[nH][nH]c3cc2=O)cc1	–	–	–	–	-78.9
Cc1cc(-c2ccccc2)c(C#N)c(=S)[nH]1	–	–	83	–	–
Cc1ccc(S(=O)(=O)Nc2ccccc2F)cc1C(=O)NNC(=O)c1ccccc1O	–	–	·	–	-37.2
COc1ccc(CCN2C(=O)CC(NNc3ccc([N+](=O)[O-])cc3)C2=O)cc1OC (stereo unspecified)	–	–	–	–	–
SMILES	GLD-1 RNA inh	BCLXL inh	EBV gp42 block	E coli Lon inh	MEX-5 binding
Cc1cc(-c2ccc(N=Nc3c(S(=O)(=O)O)cc4cc(S(=O)(=O)O)cc(N)c4c3O)c(C)c2)ccc1N=Nc1c(S(=O)(=O)O)cc2cc(S(=O)(=O)O)cc(N)c2c1O	–	65	·	·	·
COCCCNC(=O)CCC(=O)NNc1nc2ccccc2c2nc(C)nn12	–	–	–	–	-50
CC1=C/C(=C(/c2cc(C)c(O)c(Br)c2)c2ccccc2S(=O)(=O)O)C=C(Br)C1=O	–	41	·	–	–
Cc1ccc(CNCc2cc3c(C(C)(C)C)nn(-c4ccccc4)c3[nH]c2=O)cc1	–	–	–	–	–
Fc1ccc2c(c1)/C(=N/Nc1ccccn1)CCS2	–	–	–	–	–
COc1ccccc1C1CC(c2cccc(NS(C)(=O)=O)c2)=NN1S(=O)(=O)c1ccccc1 (stereo unspecified)	–	–	·	–	–
CCN(CC)c1ccc2c(c1)CCCN2	90	105	–	·	–
Nc1nnc(-c2cc3c(ccc4ccccc43)oc2=O)s1	·	·	65.6	·	·
O=c1[nH][nH]c2cc(=O)n(-c3cccc(C(F)(F)F)c3)nc12	–	–	–	–	-46.4
COc1ccc(CC(=O)OCc2cc3ccccc3[nH]c2=O)cc1	–	–	–	–	–
O=C1C=C(NNC(=O)c2ccccc2Br)CCC1	69	–	–	–	–
Cn1c(=O)c2c(-c3ccccc3)n(-c3cc([N+](=O)[O-])ccc3O)cc2n(C)c1=O	·	·	·	–	·

Screens (PubChem BioAssay)
